Source: article PMC7819943, “Rice protein-binding microarrays: a tool to detect cis-acting elements near promoter regions in rice”
In all, about 35,000 sequences were measured (“fluorescence intensity (a.u.)”: median about 10,000, highest 2% from about 52,000 on). The entries come from a sample that favours the highest values as a whole.

Target: T1, OsWOX13 (Oryza sativa, UniProt Q5QMM3 1-267)
T1 sequence: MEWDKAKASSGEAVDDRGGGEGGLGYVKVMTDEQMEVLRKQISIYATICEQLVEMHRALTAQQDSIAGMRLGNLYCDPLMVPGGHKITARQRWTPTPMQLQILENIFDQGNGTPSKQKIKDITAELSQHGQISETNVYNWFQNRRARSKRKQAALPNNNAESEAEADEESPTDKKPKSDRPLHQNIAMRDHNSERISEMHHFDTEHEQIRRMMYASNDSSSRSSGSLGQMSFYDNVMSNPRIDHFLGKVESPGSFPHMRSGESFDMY
Test: protein-binding microarray (RPBM); PBS, 2% BSA, 51.3 ng/ul salmon testes DNA, 50 uM zinc acetate, 200 nM TF, 25 C, 1 h; high values mean tight binding
Details: protein: recombinant; tags: N-terminal polyhistidine and DsRed monomer fusion (pET32a); label: CyDye5-dUTP incorporated in the synthesized complementary strand; 3' TTTTT single-stranded linker to array surface; dsDNA, one strand shown
Procedure, shortened: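 For the binding signal, per-feature fluorescence intensity was read in arbitrary units on an Axon 4000B scanner. Before scanning, a 2% BSA-blocked custom Agilent array made double-stranded with Cy5-dUTP was washed after 1 h at 25 °C with 200 nM protein and 50 µM zinc acetate. The proteins were Ni–NTA-purified transcription factors with N-terminal polyhistidine and DsRed fusions, expressed in E. coli BL21-CodonPlus.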

| Sequence | binding signal |
| --- | --- |
| ATTTTAAATTTATTATATGATGATTAATTTGGGAATGAGGCGGAGTCACCTAGTGCAG | 28400 fluorescence intensity (a.u.) |
| ATTAATTATTAATTTACTTTTGACAATTACTAATTAGCCACGGAGTCACCTAGTGCAG | 56700 fluorescence intensity (a.u.) |
| GGAATTGGTAACAGCAAGCTTAACAGAGAAAGGTAGTCGACGGAGTCACCTAGTGCAG | 8350 fluorescence intensity (a.u.) |
| ACACAGCTAATTAGCTCTATGACTAAATGAATAAAATGACCGGAGTCACCTAGTGCAG | 25800 fluorescence intensity (a.u.) |
| CTCATAACACTTTCCTAATTGCCTCATATGCGGCCTTCCCCGGAGTCACCTAGTGCAG | 7620 fluorescence intensity (a.u.) |
| TTTAATAATTTGTTTATAAAAGAAACTAAAGGGCACTGCTCGGAGTCACCTAGTGCAG | 12200 fluorescence intensity (a.u.) |
| CTAGTAATTACAAACATTGGAACTGAGTTTTGGTTGGGGTCGGAGTCACCTAGTGCAG | 23800 fluorescence intensity (a.u.) |
| GATGCCATCTAATTTTAAATGATGATGTGGAGAAGAGAGTCGGAGTCACCTAGTGCAG | 7100 fluorescence intensity (a.u.) |
| GGGATTGGTTGAGAAAATAAAACAGATATATAAGTTTATCCGGAGTCACCTAGTGCAG | 3160 fluorescence intensity (a.u.) |
| AGGGTAATTACACATTTAACCCTATTTTAAGGTCTAACTACGGAGTCACCTAGTGCAG | 18400 fluorescence intensity (a.u.) |
| TTATTCAGATAATTTGATGATGATGAAAGCAGAAGCTTTGCGGAGTCACCTAGTGCAG | 8570 fluorescence intensity (a.u.) |
| TTCTAATTAGATTTGATAAAGTACTAATATTCATTTTGGTCGGAGTCACCTAGTGCAG | 63100 fluorescence intensity (a.u.) |
| ATGATTGATTGCTTTTCCTAAATCCTAACCATGATGCTGTCGGAGTCACCTAGTGCAG | 65000 fluorescence intensity (a.u.) |
| ATTGATAACGGCAGACTAACTGATACGACAGAGATGGTCACGGAGTCACCTAGTGCAG | 7620 fluorescence intensity (a.u.) |
| TTAACAATATTTTAATGATTGCTCTTGTGCTTAGAAAATTCGGAGTCACCTAGTGCAG | 5300 fluorescence intensity (a.u.) |
| AACTTGCATACCAGTGGAATTCTTCAGGCTGGTCATGGAGCGGAGTCACCTAGTGCAG | 65500 fluorescence intensity (a.u.) |
| ATTGCGTGCTTGATTAATTAGTTTCTACCAACAATTTCTCCGGAGTCACCTAGTGCAG | 8110 fluorescence intensity (a.u.) |
| AATTAATCATGCAATAAAACAAATTTCGTTTTGCGTGCTACGGAGTCACCTAGTGCAG | 6310 fluorescence intensity (a.u.) |
| AAGATTGAAGGCAACCAAACCAACAAGGATGGATGCTTCTCGGAGTCACCTAGTGCAG | 16500 fluorescence intensity (a.u.) |
| GATGATAAATTAAGTCACAATAAATAAATAATAATAATATCGGAGTCACCTAGTGCAG | 5820 fluorescence intensity (a.u.) |
| AGAATAATTATTTAAGTTAAGGTGTGTCACACCCCAATCCCGGAGTCACCTAGTGCAG | 25100 fluorescence intensity (a.u.) |

| Sequence | binding signal |
| --- | --- |
| TTGATTGATGGGTAGTAAGGAAACCTTTTGAATGAGTGGTCGGAGTCACCTAGTGCAG | 64700 fluorescence intensity (a.u.) |
| GCCCTTGATTTCTGACTAGATTTGTGTTATTCTACTTACACGGAGTCACCTAGTGCAG | 27200 fluorescence intensity (a.u.) |
| TTAATTAATTTCTCTAATGATTCTCAATCTTGTGTTCTTCCGGAGTCACCTAGTGCAG | 28300 fluorescence intensity (a.u.) |
| AATTAATTATCATCATTACCGCAAATTCTCAAAAGTCAGGCGGAGTCACCTAGTGCAG | 41200 fluorescence intensity (a.u.) |
| ATATAATTATAATTTATTTTATTGTGACTTGATTTATCATCGGAGTCACCTAGTGCAG | 36400 fluorescence intensity (a.u.) |
| ACTGATTGATTTGGAAGGAGAGAAATACTATGTTGGGTTTCGGAGTCACCTAGTGCAG | 63700 fluorescence intensity (a.u.) |
| CTGAGGACACTTAATGATTGATGCTCATAATATATTGTTTCGGAGTCACCTAGTGCAG | 17300 fluorescence intensity (a.u.) |
| TTGGATTAGAATTTAATTTGAAGACGACATCCATTGGATACGGAGTCACCTAGTGCAG | 28700 fluorescence intensity (a.u.) |
| TGAGTAAATGTGTTGTTGTTAATTGCTATATGTACAGTTGCGGAGTCACCTAGTGCAG | 5280 fluorescence intensity (a.u.) |
| AGTAGATTTTGACATGCTGTGTGTTAACAATGGGAGTAGACGGAGTCACCTAGTGCAG | 3550 fluorescence intensity (a.u.) |
| GTTGCTAAATTTTAGTTATTACTGTGCAGTTGCCAAATTTCGGAGTCACCTAGTGCAG | 4010 fluorescence intensity (a.u.) |
| TCCCTGAATTTTAGGAGTGATTGGACCTAAAGTTGAGGAGCGGAGTCACCTAGTGCAG | 17200 fluorescence intensity (a.u.) |
| TCCTTGCTAACAAATCAACCAATTTGTCCATTCCCTATGTCGGAGTCACCTAGTGCAG | 3440 fluorescence intensity (a.u.) |
| CCCTAATTATGGTACGTGTTGATCGTGCCACTTCTTCCTCCGGAGTCACCTAGTGCAG | 39500 fluorescence intensity (a.u.) |
| CCCAAATAGAAGTAGAATTGAGACACTGAGTGGTGCAAAGCGGAGTCACCTAGTGCAG | 3400 fluorescence intensity (a.u.) |
| CATCCAATCAGTTTAGACAAGGTAAAGTCTCATTTTCACACGGAGTCACCTAGTGCAG | 17800 fluorescence intensity (a.u.) |
| TAAGCTAATTTGACCGCTGAAAGTGATGGAAAGCAAGCAACGGAGTCACCTAGTGCAG | 4480 fluorescence intensity (a.u.) |
| CTATCTCATTGCTTAATTGGTCATATAATTGGGCTGAGTGCGGAGTCACCTAGTGCAG | 16900 fluorescence intensity (a.u.) |
| ATGACTTGACGAGGTAAATAAAATTGGACCGGGCAGCAAACGGAGTCACCTAGTGCAG | 3900 fluorescence intensity (a.u.) |
| ATGGCTGGGTTGATTGATATGGAGTACAAACTAAGTGTAGCGGAGTCACCTAGTGCAG | 25000 fluorescence intensity (a.u.) |
| GATAAGTAAATTAATTGGAAGAAAGAAATCAGTGGGGAGGCGGAGTCACCTAGTGCAG | 13500 fluorescence intensity (a.u.) |
